Arbovirus anti: arbovirus infection inhibition. inhibition, % at 10 µM. AID 1251. hit rate 0.37% among 200,000. arbovirus infection cell-based antiviral screen; in the data active = inhibition above about 30%
MEKK3 PB1 HTS: modulators (inhibitors or enhancers) of MEK5 binding to human MEKK3 PB1 domain; bead-based flow cytometry, Alexa488-MEK5 binding to MEKK3; actives lie on both sides; 0 = blocked by unlabeled MEK5, 100 = vehicle; binding response (% of control), % at 10 µM; hit rate 1.4% among 290,000; AID 1529;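 active = binding response more than 3 SD above or below the average of its plate-row segment, actives on both sides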;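 note: Alexa488 bead fluorescence after subtracting the streptavidin-only scavenger bead signal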
Target sequence (Q99759 whole entry, looked up, the tested form may be a part): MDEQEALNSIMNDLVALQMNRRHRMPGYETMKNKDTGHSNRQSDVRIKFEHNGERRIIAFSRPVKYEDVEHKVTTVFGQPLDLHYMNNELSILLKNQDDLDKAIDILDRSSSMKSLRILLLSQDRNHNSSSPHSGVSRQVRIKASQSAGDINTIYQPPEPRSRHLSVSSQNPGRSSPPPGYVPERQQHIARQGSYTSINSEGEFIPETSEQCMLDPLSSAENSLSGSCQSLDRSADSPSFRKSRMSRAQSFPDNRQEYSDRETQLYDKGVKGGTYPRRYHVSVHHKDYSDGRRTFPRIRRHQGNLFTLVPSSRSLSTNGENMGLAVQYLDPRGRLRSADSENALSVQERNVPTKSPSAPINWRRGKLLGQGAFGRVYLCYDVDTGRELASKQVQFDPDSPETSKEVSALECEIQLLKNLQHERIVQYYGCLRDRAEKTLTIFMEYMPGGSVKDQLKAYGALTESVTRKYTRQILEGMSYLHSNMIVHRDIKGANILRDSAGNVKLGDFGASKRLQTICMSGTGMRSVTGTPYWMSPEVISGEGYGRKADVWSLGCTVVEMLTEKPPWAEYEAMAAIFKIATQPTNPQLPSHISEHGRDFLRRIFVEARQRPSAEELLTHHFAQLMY
MEKK2 mut-MEK5: signal of MEK5 binding to mutant human MEKK2 PB1 domain | hit rate 0.35% among 290,000 | percent response, % at 10 µM | bead flow cytometry, Alexa488-MEK5 binding to MEKK2 mutant | AID 1530; in the data active = percent response above about 24%, passing the limit was not always enough
Pf gamet viab: kills late stage P. falciparum gametocytes; inhibition, % at 10.9 µM; P. falciparum stage V gametocytes, ATP luminescence, 24 h; hit rate 0.065% among 150,000;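 active = inhibition above the mean plus 3 SD of compounds within the control limits, set per campaign, cut at about 38% in these data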;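 note: 0% = DMSO wells and 100% = medium only without gametocytes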
MEKK2 WT-MEK5: raises or lowers MEK5 binding to wildtype human MEKK2 PB1 domain | Q9Y2U5 | bead flow cytometry, Alexa488-MEK5 binding to MEKK2 WT; actives lie on both sides | binding response (% of control), % at 10 µM | hit rate 1.1% among 290,000 | AID 1531; in the data active = binding response below about 67% or above about 130%
MEKK2wt confirm: raises or lowers MEK5 binding to wildtype human MEKK2, retest; bead flow cytometry, Alexa488-MEK5 binding to MEKK2 WT; actives lie on both sides; binding response (% of control), % at 10 µM; shares compounds with MEKK3 PB1 HTS; hit rate 2.4% among 5,900; in the data active = binding response below about 16% or above about 210%; inactive = in between
MEKK2mut-MEK5: signal of MEK5 binding to mutant human MEKK2, retest. shares compounds with MEKK3 PB1 HTS. bead flow cytometry, Alexa488-MEK5 binding to MEKK2 mutant. percent response, % at 10 µM. hit rate 2% among 5,900. AID 1893; in the data active = percent response mostly above about 71%, no sharp cut-off; inactive = mostly below about 38%;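 note: higher means compound restores mutant binding toward wildtype level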
MEKK3 confirm: confirmation of inhibitors of MEK5 binding to human MEKK3 | binding response (% of control), % at 10 µM | shares compounds with MEKK3 PB1 HTS | AID 1894 | hit rate 1.8% among 5,900 | bead flow cytometry, Alexa488-MEK5 binding to MEKK3; hits give low values;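 active = binding response below 72% of control, or above a set upper limit, though filed actives all read lower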;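 note: 100% = DMSO only wells and 0% = binding blocked by excess unlabeled MEK5; lower values mean stronger disruption of MEK5 binding to MEKK3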
Active calls of the source: *; nt = not tested or not shown; [ ] = dose if it differs, or a comment. Sampled rows, rich in hits. Any-hit rate of the full collection: about 2.4%.

SMILES	Arbovirus anti	MEKK3 PB1 HTS	MEKK2 mut-MEK5	Pf gamet viab	MEKK2 WT-MEK5	MEKK2wt confirm	MEKK2mut-MEK5	MEKK3 confirm
Cc1ccc(C(=O)NCC(=O)N/N=C/c2cccs2)cc1[N+](=O)[O-]	7	120	1	nt	111	nt	nt	nt
CCOC(=O)CCSc1nc(C)c2cc(OC)ccc2n1	-6	72*[inhibitor]	2	nt	90	80	-17	76
C=CCn1c(SCCN2CCCC2)nc2c([nH]c3ccccc32)c1=O	2	50*[inhibitor]	-14	2	60	105	3	104
CCc1ccc2nc(N(CCCN(C)C)C(=O)c3ccc(S(=O)(=O)N4CCCC4)cc3)sc2c1	nt	106	16	nt	135*	134	17	106
O=C(NCCC1=CCCCC1)Nc1ccc2nsnc2c1	-7	104	-11	nt	86	nt	nt	nt
Cc1cccc(C(=O)Nc2ccccc2C(=O)NCc2ccco2)c1	nt	102	7	nt	107	nt	nt	nt
CC(C)c1[nH]c(=O)c(C#N)c2c1CSC(C)(C)C2	1	3.0*[inhibitor]	-14	-4	3.0*[inhibitor]	100	-4	98
CC1CCN(S(=O)(=O)c2ccc3c(c2)c(=O)c(C(=O)NCc2ccccc2Cl)cn3C)CC1	3	97	-2	nt	97	nt	nt	nt
Cc1ccccc1NC(=S)Nc1ccc2[nH]c(=O)[nH]c2c1	nt	101	-3	-8	100	nt	nt	nt
O=S(=O)(c1ccc(F)cc1)c1nc(-c2ccco2)oc1Nc1ccc(F)cc1	1	137*	0	-13	105	94	-4	98
O=C(Nc1cccc(-c2cccc(Cl)c2)c1)C1CCN(Cc2ccon2)CC1	nt	109	17	nt	123	nt	nt	nt
COc1ccc(-n2cc(CNCCc3ncc(C)[nH]3)c(-c3ccccc3Cl)n2)cc1	-33	104	-5	-8	153*	167	38	108
COc1cccc(C2=CC(c3cccc(OC)c3OC)n3nnnc3N2)c1 (centres undefined)	-10	80*[inhibitor]	-12	nt	87	96	0	104
COc1ccc(NC(=O)C23CC4CC(C2)CC(c2ccc(C)cc2)(C4)C3)cc1	12	150*	1	1	117	105	5	107
CCN1CCN(Cc2ccc(NC(=O)c3ccc(C)c(NC(=O)c4nccn4C)c3)cc2C(F)(F)F)CC1	nt	94	3	-15	104	nt	nt	nt
Cc1cccc(CN2C[C@]34CC[C@@H](C[C@@H]3S2(=O)=O)O4)c1	nt	95	1	nt	93	nt	nt	nt
S=c1[nH]nc(-c2cccnc2)n1-c1ccccc1	0	80*[inhibitor]	2	-20	101	98	-4	105
CCN1CCN(Cc2ccc(NC(=O)c3cc(NC(=O)c4cncc(-c5ccc(C#N)cc5)c4)cc(OC)c3)cc2C(F)(F)F)CC1	nt	118	131*	nt	189*	129	16	38*
O=C(NCc1cn(-c2ccccc2)nc1-c1ccccc1)c1cccc([N+](=O)[O-])c1	2	101	8	nt	114	nt	nt	nt
COc1ccccc1NC(=S)NC(NC(=O)c1ccco1)C(Cl)(Cl)Cl (centres undefined)	3	129*	0	12	100	101	2	105
Cc1ccc(-c2csc3nc4c5ccccc5c(NCCCN5CCOCC5)nn4c(=O)c23)cc1	-30	103	15	nt	145*	175	34	105
Cc1ccc(-c2csc(N3CCN(c4cc5c(cc4Cl)nc(C)n5CCN4CCCCC4)CC3)n2)cc1	nt	107	46*	-3	148*	177	47	111
N#Cc1nc(-c2cccc3ccccc23)oc1NCCN1CCCCC1	-44	109	12	4	159*	175	49	114
O=[N+]([O-])c1ccc(-c2ccc(/C=N/Nc3nc(N4CCCCC4)nc(N4CCCCC4)n3)o2)cc1	-28	98	99*	-6	101	99	-4	103
CNC(=S)N/N=C/c1ccccc1Cl	-14	142*	0	nt	108	102	-1	102
SMILES	Arbovirus anti	MEKK3 PB1 HTS	MEKK2 mut-MEK5	Pf gamet viab	MEKK2 WT-MEK5	MEKK2wt confirm	MEKK2mut-MEK5	MEKK3 confirm
CC[C@H](C)[C@@H](CN[C@H](CCCCNC)CNC)NCC1CCCC1	nt	104	8	2	141*	114	8	106
CCC(=O)Nc1ccc(C(=O)CSc2nnc(-c3ccc(NS(C)(=O)=O)cc3)n2C)cc1OC	-10	73*[inhibitor]	-1	21	94	103	4	104
O=C(N/N=C/c1cccnc1)C(O)c1ccccc1 (centres undefined)	-9	146*	1	-25	110	106	4	107
N#Cc1sc(NCc2ccccn2)nc1Cl	nt	95	1	nt	96	nt	nt	nt
CCn1ccnc1C(O)(c1ccccc1)c1ccccc1	nt	108	2	6	106	nt	nt	nt
Cc1cccc(N2C(=O)CC(c3ccc(F)cc3)C3=C2COC3=O)c1 (centres undefined)	-2	85	-14	nt	78	nt	nt	nt
COc1cc(/C=N/NC(=O)CSc2cc(C)c(Br)cc2C)ccc1O	-15	100	1	15	94	nt	nt	nt
Cc1nn(-c2ccccc2C(=O)O)c(=O)c2ccccc12	0	2.0*[inhibitor]	-26	nt	-1.0*[inhibitor]	103	2	103
COc1ccc(CNC(=S)Nc2ccccc2-c2ccccc2)cc1	9	77	-10	nt	82	nt	nt	nt
CCC1=Nc2cc(C(=O)NCCCOC(C)C)ccc2Sc2ccccc21	-8	128*	5	-46	127	95	-1	99
O=C(NNS(=O)(=O)c1ccc2ccccc2c1)c1cccs1	-11	144*	0	nt	103	99	-1	101
O=C(Cc1c[nH]c2ccccc12)N1CCc2ccccc21	-4	2.0*[inhibitor]	-42	4	1.0*[inhibitor]	100	-3	105
Cc1cccc(N2CCc3c2nc2ccc(Br)cc2c3N)c1	-6	124*	18	nt	96	121	22	111
O=C(CSc1nnc2ccc(-c3ccccn3)nn12)N1CCCC1	nt	nt	nt	12	nt	nt	nt	nt
Cc1cccc(NS(=O)(=O)c2ccc3[nH]c(=O)[nH]c3c2)c1C	nt	97	-9	nt	95	nt	nt	nt
COc1cccc(OC)c1OCCCCCCN1CCN(C)CC1	nt	103	5	nt	105	nt	nt	nt
COc1cc2c(cc1OC)CN(C(=O)COc1ccccc1[N+](=O)[O-])CC2	nt	102	-2	nt	99	nt	nt	nt

High-throughput results as filed in PubChem BioAssay.
